# ± gives the standard deviation of the averaged measurements.
# Columns and labels:
# Assay in all cases: promoter activity interaction Z-score (Lux/OD deviation from empty-vector control); higher = stronger promoter induction by the compound
# [1] = tested on: E. coli BW25113 acrABp lux reporter
# Method in brief: (§1)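 E. coli BW25113 (wild type or marA, soxS or rob deletion) carrying low-copy luxCDABE promoter reporters grew in 40 µl LB Lennox in 384-well plates at 37°C. Each compound was tested at four 1:2 dilutions in biological duplicates. OD600 and luminescence were read every 30 min for 12 h. Areas were taken over 0–8 h (wild type) or 1–9 h (mutants), and wells below 10% of median growth area were removed. The score is the Z-transformed residual of growth-normalised luminescence fitted against the empty-vector control.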
# [2] = tested on: E. coli BW25113 marRABp lux reporter
# Method in brief: as §1
# [3] = tested on: E. coli BW25113 micFp lux reporter
# Method in brief: as §1
# [4] = tested on: E. coli BW25113 ompFp lux reporter
# Method in brief: as §1
# [5] = tested on: E. coli BW25113 robp lux reporter
# Method in brief: as §1
# [6] = tested on: E. coli BW25113 soxSp lux reporter
# Method in brief: as §1
# [7] = tested on: E. coli BW25113 tolCp lux reporter
# Method in brief: as §1
# [8] = 28.4 µg/ml, genetic background: wild type
# [9] = 28.4 µg/ml, genetic background: ΔmarA
# [10] = 28.4 µg/ml, genetic background: Δrob
# [11] = 28.4 µg/ml, genetic background: ΔsoxS
# [12] = 56.8 µg/ml, genetic background: wild type
# [13] = 56.8 µg/ml, genetic background: ΔmarA
# [14] = 56.8 µg/ml, genetic background: Δrob
# [15] = 56.8 µg/ml, genetic background: ΔsoxS
# [16] = 113.7 µg/ml, genetic background: wild type
# [17] = 113.7 µg/ml, genetic background: ΔmarA
# [18] = 113.7 µg/ml, genetic background: Δrob
# [19] = 113.7 µg/ml, genetic background: ΔsoxS
# [20] = 227.3 µg/ml, genetic background: wild type
# [21] = 227.3 µg/ml, genetic background: ΔmarA
# [22] = 227.3 µg/ml, genetic background: Δrob
# [23] = 227.3 µg/ml, genetic background: ΔsoxS
smiles,measurement,setting,value
COc1ccc(CCN(C)CCCC(C#N)(c2ccc(OC)c(OC)c2)C(C)C)cc1OC (configuration not stated) [Verapamil],promoter activity interaction Z-score,[1]; [8],-0.0103 ± 0.0068
same,promoter activity interaction Z-score,[1]; [9],0.651 ± 0.14
same,promoter activity interaction Z-score,[1]; [10],-0.17 ± 0.16
same,promoter activity interaction Z-score,[1]; [11],-0.0848 ± 0.7
same,promoter activity interaction Z-score,[1]; [12],0.383 ± 0.58
same,promoter activity interaction Z-score,[1]; [13],0.649 ± 0.29
same,promoter activity interaction Z-score,[1]; [14],0.236 ± 0.12
same,promoter activity interaction Z-score,[1]; [15],-0.365 ± 0.9
same,promoter activity interaction Z-score,[1]; [16],0.623 ± 0.79
same,promoter activity interaction Z-score,[1]; [17],2.27 ± 1.4
same,promoter activity interaction Z-score,[1]; [18],0.0537 ± 0.02
same,promoter activity interaction Z-score,[1]; [19],-0.0861 ± 0.73
same,promoter activity interaction Z-score,[1]; [20],0.502 ± 0.14
same,promoter activity interaction Z-score,[1]; [21],2.09 ± 0.52
same,promoter activity interaction Z-score,[1]; [22],0.279 ± 0.19
same,promoter activity interaction Z-score,[1]; [23],0.136 ± 0.55
same,promoter activity interaction Z-score,[2]; [8],0.257 ± 0.13
same,promoter activity interaction Z-score,[2]; [9],0.21 ± 0.17
same,promoter activity interaction Z-score,[2]; [10],0.064 ± 0.21
same,promoter activity interaction Z-score,[2]; [11],-0.241 ± 0.54
same,promoter activity interaction Z-score,[2]; [12],0.22 ± 0.12
same,promoter activity interaction Z-score,[2]; [13],0.273 ± 0.099
same,promoter activity interaction Z-score,[2]; [14],0.311 ± 0.47
same,promoter activity interaction Z-score,[2]; [15],0.0416 ± 0.54
same,promoter activity interaction Z-score,[2]; [16],0.853 ± 0.13
same,promoter activity interaction Z-score,[2]; [17],0.923 ± 0.54
same,promoter activity interaction Z-score,[2]; [18],0.659 ± 0.32
same,promoter activity interaction Z-score,[2]; [19],0.193 ± 0.7
same,promoter activity interaction Z-score,[2]; [20],0.957 ± 0.16
same,promoter activity interaction Z-score,[2]; [21],1.14 ± 0.38
same,promoter activity interaction Z-score,[2]; [22],0.739 ± 0.49
same,promoter activity interaction Z-score,[2]; [23],0.385 ± 0.48
same,promoter activity interaction Z-score,[3]; [8],0.174 ± 0.55
same,promoter activity interaction Z-score,[3]; [9],0.00711 ± 0.17
same,promoter activity interaction Z-score,[3]; [10],0.232 ± 0.1
same,promoter activity interaction Z-score,[3]; [11],-0.114 ± 0.26
same,promoter activity interaction Z-score,[3]; [12],0.0628 ± 0.15
same,promoter activity interaction Z-score,[3]; [13],0.0935 ± 0.19
same,promoter activity interaction Z-score,[3]; [14],0.195 ± 0.062
same,promoter activity interaction Z-score,[3]; [15],-0.187 ± 0.36
same,promoter activity interaction Z-score,[3]; [16],0.65 ± 0.19
same,promoter activity interaction Z-score,[3]; [17],0.105 ± 0.032
same,promoter activity interaction Z-score,[3]; [18],0.115 ± 0.16
same,promoter activity interaction Z-score,[3]; [19],-0.238 ± 0.43
same,promoter activity interaction Z-score,[3]; [20],0.41 ± 0.066
same,promoter activity interaction Z-score,[3]; [21],-0.0581 ± 0.06
same,promoter activity interaction Z-score,[3]; [22],-0.1466 ± 0.00035
same,promoter activity interaction Z-score,[3]; [23],-0.0743 ± 0.052
same,promoter activity interaction Z-score,[4]; [8],-0.365 ± 0.11
same,promoter activity interaction Z-score,[4]; [9],-1.14 ± 0.89
same,promoter activity interaction Z-score,[4]; [10],-0.51 ± 0.49
same,promoter activity interaction Z-score,[4]; [11],-0.279 ± 0.15
same,promoter activity interaction Z-score,[4]; [12],-0.296 ± 0.077
same,promoter activity interaction Z-score,[4]; [13],-0.384 ± 0.03
same,promoter activity interaction Z-score,[4]; [14],-0.384 ± 0.42
same,promoter activity interaction Z-score,[4]; [15],-0.491 ± 0.42
same,promoter activity interaction Z-score,[4]; [16],0.443 ± 0.46
same,promoter activity interaction Z-score,[4]; [17],0.589 ± 0.067
same,promoter activity interaction Z-score,[4]; [18],0.355 ± 1.1
same,promoter activity interaction Z-score,[4]; [19],-0.599 ± 0.19
same,promoter activity interaction Z-score,[4]; [20],1.21 ± 0.48
same,promoter activity interaction Z-score,[4]; [21],1.56 ± 0.13
same,promoter activity interaction Z-score,[4]; [22],1.4 ± 0.93
same,promoter activity interaction Z-score,[4]; [23],1.09 ± 0.35
same,promoter activity interaction Z-score,[5]; [8],0.158 ± 0.075
same,promoter activity interaction Z-score,[5]; [9],0.0269 ± 0.54
same,promoter activity interaction Z-score,[5]; [10],0.215 ± 1.7
same,promoter activity interaction Z-score,[5]; [11],0.00204 ± 1.1
same,promoter activity interaction Z-score,[5]; [12],1.19 ± 0.91
same,promoter activity interaction Z-score,[5]; [13],-0.42 ± 0.62
same,promoter activity interaction Z-score,[5]; [14],-0.201 ± 0.23
same,promoter activity interaction Z-score,[5]; [15],0.308 ± 0.86
same,promoter activity interaction Z-score,[5]; [16],1.4 ± 0.44
same,promoter activity interaction Z-score,[5]; [17],1.73 ± 0.022
same,promoter activity interaction Z-score,[5]; [18],0.608 ± 0.43
same,promoter activity interaction Z-score,[5]; [19],-0.00665 ± 0.6
same,promoter activity interaction Z-score,[5]; [20],1.1 ± 0.18
same,promoter activity interaction Z-score,[5]; [21],2.29 ± 0.91
same,promoter activity interaction Z-score,[5]; [22],0.783 ± 1.4
same,promoter activity interaction Z-score,[5]; [23],1.05 ± 0.94
same,promoter activity interaction Z-score,[6]; [8],-0.18 ± 0.32
same,promoter activity interaction Z-score,[6]; [9],-0.165 ± 0.065
same,promoter activity interaction Z-score,[6]; [10],0.0441 ± 0.32
same,promoter activity interaction Z-score,[6]; [11],-0.273 ± 0.25
same,promoter activity interaction Z-score,[6]; [12],-0.187 ± 0.26
same,promoter activity interaction Z-score,[6]; [13],-0.0917 ± 0.18
same,promoter activity interaction Z-score,[6]; [14],-0.138 ± 0.19
same,promoter activity interaction Z-score,[6]; [15],-0.142 ± 0.42
same,promoter activity interaction Z-score,[6]; [16],0.17 ± 0.18
same,promoter activity interaction Z-score,[6]; [17],-0.0904 ± 0.16
same,promoter activity interaction Z-score,[6]; [18],-0.00688 ± 0.12
same,promoter activity interaction Z-score,[6]; [19],-0.0619 ± 0.28
same,promoter activity interaction Z-score,[6]; [20],-0.0451 ± 0.043
same,promoter activity interaction Z-score,[6]; [21],-0.359 ± 0.078
same,promoter activity interaction Z-score,[6]; [22],-0.361 ± 0.061
same,promoter activity interaction Z-score,[6]; [23],-0.0524 ± 0.36
same,promoter activity interaction Z-score,[7]; [8],0.46 ± 1.1
same,promoter activity interaction Z-score,[7]; [9],-0.252 ± 0.52
same,promoter activity interaction Z-score,[7]; [10],1.67 ± 0.9
same,promoter activity interaction Z-score,[7]; [11],0.403 ± 0.82
same,promoter activity interaction Z-score,[7]; [12],0.842 ± 0.79
same,promoter activity interaction Z-score,[7]; [13],0.112 ± 0.0026
same,promoter activity interaction Z-score,[7]; [14],1.38 ± 0.88
same,promoter activity interaction Z-score,[7]; [15],0.773 ± 0.7
same,promoter activity interaction Z-score,[7]; [16],1.44 ± 0.11
same,promoter activity interaction Z-score,[7]; [17],0.195 ± 0.35
same,promoter activity interaction Z-score,[7]; [18],0.654 ± 0.3
same,promoter activity interaction Z-score,[7]; [19],0.501 ± 1.5
same,promoter activity interaction Z-score,[7]; [20],0.0187 ± 0.66
same,promoter activity interaction Z-score,[7]; [21],-0.769 ± 0.041
same,promoter activity interaction Z-score,[7]; [22],-0.237 ± 0.19
same,promoter activity interaction Z-score,[7]; [23],-0.139 ± 0.8
